Experimental data taken from PubChem BioAssay (EPA / NIEHS).
Inconclusive results are not listed. Where a structure was tested more than once in an assay, its records may differ in their call. Activity calls are given as the source filed them. How the source made its calls, unless noted: active means hit-call score of the fitted dose curve at least 0.9, where 1 is the maximum; inconclusive means response in the unintended direction; inactive means score below 0.9.

Legend:
[1] = molecular target: Agonist Androgen Response Element (ARE), AR (gene 367) (UniProt P10275); test: OT_AR_ARELUC_AG_1440: Odyssey Thera (OT) 24-hour CHO-K1 Luciferase Assay for Agonist Androgen Response Element (ARE) (AID 2283379)
Summary of the method: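 Agonist mode, 24 h exposure in CHO-K1 ARE-luciferase cells; values reflect luminescence induction over vehicle.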

[2] = molecular target: Estrogen receptor (Homo sapiens) (UniProt P03372); test: OT_ERa_GFPERaERE_0480: Odyssey Thera (OT) 8-hour HeLa Transcription Induction Assay for Estrogen Receptor (AID 2283381; active means hit-call score of the fitted dose curve at least 0.9, where 1 is the maximum; inactive means score below 0.9)
Summary of the method: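 Fluorescent reporter signal, imaged by microscopy and scored with image-analysis algorithms, was taken 8 h after chemical dosing of HeLa cells; activity was fitted upward relative to DMSO.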

[3] = molecular target: Estrogen receptor (Homo sapiens) (UniProt P03372); test: OT_ERa_GFPERaERE_0120: Odyssey Thera (OT) 2-hour HeLa Transcription Induction Assay for Estrogen Receptor (AID 2283382)
Summary of the method: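 HeLa, 384-well, 2 h chemical exposure; GFP reporter induction (ERE), fluorescence microscopy; high content image analysis; positive fitting direction vs DMSO.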

[4] = molecular target: Retinoic acid receptor RXR-alpha (Homo sapiens) (UniProt P19793); test: OT_NURR1_NURR1RXRa_0480: Odyssey Thera (OT) 8-hour HEK293T Protein Complementation Assay for Nurr1/retinoid X receptor (RXR) (AID 2283385)
Summary of the method: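 8 h compound exposure, HEK293T; Nurr1/RXRα fragment complementation; fluorescence intensity; positive fitting direction vs DMSO baseline.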

[5] = molecular target: Retinoic acid receptor RXR-alpha (Homo sapiens) (UniProt P19793); test: OT_NURR1_NURR1RXRa_1440: Odyssey Thera (OT) 24-hour HEK293T Protein Complementation Assay for Nurr1/retinoid X receptor (RXR) (AID 2283386)
Summary of the method: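 Interaction of Nurr1 with RXRα brings fused reporter fragments together in human HEK293T cells, restoring a functional reporter. Fluorescence intensity is measured 24 h after chemical treatment, and values are analysed in the positive direction against DMSO.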

[6] = molecular target: Peroxisome proliferator-activated receptor gamma (Homo sapiens) (UniProt P37231); test: OT_PPARg_PPARgSRC1_0480: Odyssey Thera (OT) 8-hour Protein-Complementation Assay for Peroxisome Proliferator-activated Receptor Gamma / SRC-1 Co-activator (AID 2283387)
Summary of the method: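 Split-YFP (IFP1/IFP2) PPARg/SRC-1 reporter, HEK293T, 37 °C, 5% CO2; 8 h compound; formaldehyde fix + Draq5; high-content imaging, N/C ratio, ≥350 cells/image, positive direction vs DMSO.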

[7] = molecular target: Peroxisome proliferator-activated receptor gamma (Homo sapiens) (UniProt P37231); test: OT_PPARg_PPARgSRC1_1440: Odyssey Thera (OT) 24-hour Protein-Complementation Assay for Peroxisome Proliferator-activated Receptor Gamma/ SRC-1 Co-activator (AID 2283388)
Summary of the method: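 HEK293T cells transiently transfected with PPARg and SRC-1 fused via (Gly4Ser)2 linker to split Venus YFP fragments (IFP1/IFP2) were dosed 24 h; fixed, Draq5-stained, imaged at 488/635 nm; nuclear/cytoplasmic fluorescence ratio scored versus DMSO baseline, gain-of-signal.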

[8] = molecular target: human Dopamine Transporter (DAT), SLC6A3 (gene 6531) (UniProt Q01959); test: NVS_TR_hDAT: NovaScreen (NVS) Transporter Assay for human Dopamine Transporter (DAT) (AID 2283374);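 further: activity means loss of bound radioligand signal relative to DMSO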
Summary of the method: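 Test chemicals were first screened in duplicate at 25 uM, with actives retested as concentration series. Displacement of a specific radioligand from cell-free human dopamine transporter was measured after 1 h by filtration and scintillation counting.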

[9] = molecular target: human Norepinephrine Transporter (NET), SLC6A2 (gene 6530) (UniProt P23975); test: NVS_TR_hNET: NovaScreen (NVS) Transporter Assay for human Norepinephrine Transporter (NET) (AID 2283377);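 further: cell-free membrane protein extracted from CHO cells expressing human NET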;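 on AC50: displacement of radioligand from human NET seen as loss of scintillation signal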
Summary of the method: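 Scintillation counts of filter-retained radioligand served as the readout, taken 1 h post-dosing in a cell-free CHO-derived system. Test chemicals ran first at 25 uM in duplicate; confirmed hits were retested across concentrations.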

[10] = molecular target: Bile acid receptor (Homo sapiens) (UniProt Q96RI1); test: OT_FXR_FXRSRC1_0480: Odyssey Thera (OT) 8-hour HEK293T Protein-Complementation Assay for Farnesoid X receptor/SRC-1 Co-activator (AID 2283383)
Summary of the method: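 Human kidney HEK293T cells carried FXR/SRC-1 fragment-complementation constructs. Compounds were added and incubated 8 h. Reporter reassembly upon receptor–co-activator interaction was then quantified by fluorescence, with curves fitted in the positive direction relative to DMSO.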

[11] = molecular target: Bile acid receptor (Homo sapiens) (UniProt Q96RI1); test: OT_FXR_FXRSRC1_1440: Odyssey Thera (OT) 24-hour HEK293T Protein-Complementation Assay for Farnesoid X receptor/SRC-1 Co-activator (AID 2283384)
Summary of the method: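 Compounds are applied to human kidney HEK293T cells expressing bait and prey fused to reporter protein fragments; after 24 h, reconstituted reporter fluorescence is measured. Activity is fitted as signal gain over DMSO.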

[12] = CEETOX_H295R_OHPREG: CeeTox H295R High-throughput Steroidogenesis Assay for OH-Pregnenolone (OHPREG) (AID 2283434; active means hit-call score of the fitted dose curve at least 0.9, where 1 is the maximum; inactive means score below 0.9); conditions: actives raise or lower the signal
Summary of the method: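 Hormone levels in spent medium were measured by tandem mass spectrometry following liquid-liquid extraction. Cells (H295R) had been forskolin-stimulated (10 uM, 48 h) before a 48 h chemical exposure at 0.1% DMSO, with activity fitted in both directions against DMSO.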

[13] = CEETOX_H295R_OHPROG: CeeTox H295R High-throughput Steroidogenesis Assay for OH-Progesterone (OHPROG) (AID 2283435; active means hit-call score of the fitted dose curve at least 0.9, where 1 is the maximum; inactive means score below 0.9;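 on AC50: human adrenal H295R cells primed 48 h with 10 µM forskolin; 17alpha-hydroxyprogesterone secreted into medium measured by HPLC-MS/MS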); conditions: actives raise or lower the signal
Summary of the method: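 H295R, 10 uM forskolin prestim 48 h; cmpd in 0.1% DMSO 48 h; medium MTBE-extracted, HPLC-MS/MS for OH-progesterone; 7-pt std curve; bidirectional fit vs DMSO; MTT viability, chemicals diluted until viability >/=70%.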

[14] = CEETOX_H295R_11DCORT: CeeTox H295R High-throughput Steroidogenesis Assay for 11-Deoxycortisol (11DCORT) (AID 2283432; active means hit-call score of the fitted dose curve at least 0.9, where 1 is the maximum; inactive means score below 0.9;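 on AC50: human adrenal H295R cells prestimulated with 10 µM forskolin for 48 h; 11-deoxycortisol secreted into the medium measured by LC-MS/MS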); conditions: actives raise or lower the signal
Summary of the method: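 Steroidogenesis in human H295R cells: 48 h chemical exposure after forskolin priming, 11-deoxycortisol measured by LC-MS/MS.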

[15] = CEETOX_H295R_CORTIC: CeeTox H295R High-throughput Steroidogenesis Assay for Corticosterone (CORTIC) (AID 2283437; active means hit-call score of the fitted dose curve at least 0.9, where 1 is the maximum; inactive means score below 0.9;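 further: corticosterone secreted into medium quantified by mass spectrometry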;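 on AC50: human H295R adrenal cells prestimulated with forskolin before chemical exposure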); conditions: actives raise or lower the signal
Summary of the method: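 Corticosterone secreted into medium is measured by reverse-phase HPLC with tandem MS following liquid-liquid extraction. Cells are forskolin-stimulated (10 uM, 48 h) before 48 h test exposure; activity fitted in both directions against DMSO.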

[16] = CEETOX_H295R_CORTISOL: CeeTox H295R High-throughput Steroidogenesis Assay for Cortisol (AID 2283438; active means hit-call score of the fitted dose curve at least 0.9, where 1 is the maximum; inactive means score below 0.9;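 further: cortisol secreted into medium quantified by LC-MS/MS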); conditions: actives raise or lower the signal
Summary of the method: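 Forskolin 10 uM 48 h prestim → test cmpd in DMSO (0.1% final) 48 h → medium MTBE-extracted → LC-MS/MS cortisol vs 7-pt std curve. Gain/loss of signal fitted vs DMSO. MTT viability in same wells.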

[17] = CEETOX_H295R_ANDR: CeeTox H295R High-throughput Steroidogenesis Assay for Androstenedione (ANDR) (AID 2283436; active means hit-call score of the fitted dose curve at least 0.9, where 1 is the maximum; inactive means score below 0.9;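 further: human H295R adrenal cells exposed for 48 h with androstenedione measured in medium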); conditions: actives raise or lower the signal
Summary of the method: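 Read-out is androstenedione secreted into medium, measured by tandem mass spectrometry after liquid-liquid extraction. Cells were H295R, dosed for 48 h per modified OECD 456; activity fitted in both directions relative to DMSO.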

[18] = molecular target: rat Serotonin Transporter (SERT), Slc6a4 (gene 25553) (UniProt P31652); test: NVS_TR_rSERT: NovaScreen (NVS) Transporter Assay for rat Serotonin Transporter (SERT) (AID 2283375)
Summary of the method: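 Rat forebrain membranes were incubated with test chemical for 1 hour; radioligand binding to SERT was measured by filter-based scintillation counting. Primary screen ran in duplicate at 25 uM, with actives followed up in concentration series; DMSO served as negative control.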

[19] = molecular target: Norway rat Vesicular Monoamine Transporter (VMAT2), neurotransmitter transporter, Slc18a2 (gene 25549) (UniProt Q01827); test: NVS_TR_rVMAT2: NovaScreen (NVS) Transporter Assay for Norway rat Vesicular Monoamine Transporter (VMAT2), neurotransmitter transporter (AID 2283376);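 further: actives lower the bound radioligand signal below the DMSO level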
Summary of the method: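 Tissue: rat forebrain extract. Format: competitive radioligand binding, cell-free. Timepoint: 1 h. Readout: filter radiodetection/scintillation. Screen: 25 uM in duplicate, then concentration series for actives. Baseline: DMSO.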

Measured: AC50

Peroxisome proliferator-activated receptor gamma (Homo sapiens), sequence (P37231 whole entry, looked up, the tested form may be a part): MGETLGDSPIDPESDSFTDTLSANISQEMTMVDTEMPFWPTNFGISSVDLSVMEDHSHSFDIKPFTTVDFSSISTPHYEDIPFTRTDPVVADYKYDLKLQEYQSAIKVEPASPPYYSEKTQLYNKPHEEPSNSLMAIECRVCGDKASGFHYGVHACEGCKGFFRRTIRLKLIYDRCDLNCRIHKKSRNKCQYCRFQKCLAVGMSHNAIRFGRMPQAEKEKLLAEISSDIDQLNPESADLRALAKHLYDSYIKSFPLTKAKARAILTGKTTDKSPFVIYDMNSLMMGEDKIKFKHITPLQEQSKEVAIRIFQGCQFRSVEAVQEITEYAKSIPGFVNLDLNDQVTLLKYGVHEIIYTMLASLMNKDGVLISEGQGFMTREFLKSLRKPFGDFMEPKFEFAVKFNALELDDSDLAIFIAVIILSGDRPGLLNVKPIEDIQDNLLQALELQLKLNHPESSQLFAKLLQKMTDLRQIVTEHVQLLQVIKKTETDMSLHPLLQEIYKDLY
Retinoic acid receptor RXR-alpha (Homo sapiens), sequence (P19793 whole entry, looked up, the tested form may be a part): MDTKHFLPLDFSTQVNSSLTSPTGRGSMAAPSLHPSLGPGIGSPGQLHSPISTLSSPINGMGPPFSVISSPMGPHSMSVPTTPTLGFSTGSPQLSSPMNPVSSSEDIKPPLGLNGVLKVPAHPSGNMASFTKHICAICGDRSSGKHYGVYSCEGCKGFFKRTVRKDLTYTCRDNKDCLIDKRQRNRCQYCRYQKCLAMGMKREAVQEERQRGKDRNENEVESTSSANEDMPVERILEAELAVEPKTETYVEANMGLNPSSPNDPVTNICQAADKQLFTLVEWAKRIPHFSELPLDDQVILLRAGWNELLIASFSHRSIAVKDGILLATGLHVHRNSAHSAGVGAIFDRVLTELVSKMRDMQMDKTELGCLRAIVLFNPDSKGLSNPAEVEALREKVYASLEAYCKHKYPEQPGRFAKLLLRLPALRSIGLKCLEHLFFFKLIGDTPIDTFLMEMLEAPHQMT
Norway rat Vesicular Monoamine Transporter (VMAT2), neurotransmitter transporter, Slc18a2 (gene 25549), sequence (Q01827 whole entry, looked up): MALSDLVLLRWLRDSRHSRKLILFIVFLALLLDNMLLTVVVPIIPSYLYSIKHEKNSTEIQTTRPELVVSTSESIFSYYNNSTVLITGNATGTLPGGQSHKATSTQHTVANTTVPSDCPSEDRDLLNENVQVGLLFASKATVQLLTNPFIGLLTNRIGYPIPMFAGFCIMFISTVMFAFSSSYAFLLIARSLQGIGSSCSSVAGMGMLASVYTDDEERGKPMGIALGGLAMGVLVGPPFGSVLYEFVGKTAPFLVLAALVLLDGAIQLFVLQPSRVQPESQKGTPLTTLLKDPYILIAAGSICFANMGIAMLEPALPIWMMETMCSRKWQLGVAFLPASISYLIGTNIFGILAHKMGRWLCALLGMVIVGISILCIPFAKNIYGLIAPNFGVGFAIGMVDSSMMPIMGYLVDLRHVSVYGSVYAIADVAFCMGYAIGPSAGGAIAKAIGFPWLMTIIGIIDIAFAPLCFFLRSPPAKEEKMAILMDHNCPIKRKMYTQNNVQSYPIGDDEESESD
Estrogen receptor (Homo sapiens), sequence (P03372 whole entry, looked up): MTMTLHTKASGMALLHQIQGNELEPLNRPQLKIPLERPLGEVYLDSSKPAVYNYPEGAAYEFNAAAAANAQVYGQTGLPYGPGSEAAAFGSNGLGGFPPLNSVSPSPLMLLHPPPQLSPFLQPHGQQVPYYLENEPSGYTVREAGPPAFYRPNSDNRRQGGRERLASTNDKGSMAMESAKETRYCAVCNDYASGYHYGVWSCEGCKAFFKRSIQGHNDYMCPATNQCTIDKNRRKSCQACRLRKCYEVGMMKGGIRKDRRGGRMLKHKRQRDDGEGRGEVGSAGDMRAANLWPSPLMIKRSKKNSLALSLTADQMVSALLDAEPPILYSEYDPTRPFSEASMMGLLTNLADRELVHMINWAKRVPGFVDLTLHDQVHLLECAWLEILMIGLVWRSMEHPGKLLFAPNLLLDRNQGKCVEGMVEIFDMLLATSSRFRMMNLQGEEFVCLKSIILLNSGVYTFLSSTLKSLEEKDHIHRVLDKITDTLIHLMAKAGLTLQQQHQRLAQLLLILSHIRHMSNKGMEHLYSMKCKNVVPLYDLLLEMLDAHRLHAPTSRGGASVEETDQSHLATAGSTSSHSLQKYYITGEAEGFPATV
human Norepinephrine Transporter (NET), SLC6A2 (gene 6530), sequence (P23975 whole entry, looked up): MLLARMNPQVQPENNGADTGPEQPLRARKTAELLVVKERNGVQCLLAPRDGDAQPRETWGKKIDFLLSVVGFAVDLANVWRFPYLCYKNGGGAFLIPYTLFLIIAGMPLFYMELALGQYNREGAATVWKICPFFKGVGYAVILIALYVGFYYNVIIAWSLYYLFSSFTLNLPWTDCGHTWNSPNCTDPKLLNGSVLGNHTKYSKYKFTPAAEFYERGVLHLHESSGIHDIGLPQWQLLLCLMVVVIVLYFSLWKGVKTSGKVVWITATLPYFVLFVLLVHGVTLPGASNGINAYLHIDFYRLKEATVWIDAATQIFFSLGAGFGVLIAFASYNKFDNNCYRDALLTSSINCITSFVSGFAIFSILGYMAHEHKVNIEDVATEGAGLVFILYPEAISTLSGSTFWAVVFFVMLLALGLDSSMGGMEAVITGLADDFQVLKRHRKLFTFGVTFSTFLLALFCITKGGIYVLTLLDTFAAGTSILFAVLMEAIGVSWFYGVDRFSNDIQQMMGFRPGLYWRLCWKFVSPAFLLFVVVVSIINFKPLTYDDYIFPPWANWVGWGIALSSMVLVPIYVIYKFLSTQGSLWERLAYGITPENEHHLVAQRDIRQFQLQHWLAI
rat Serotonin Transporter (SERT), Slc6a4 (gene 25553), sequence (P31652 whole entry, looked up): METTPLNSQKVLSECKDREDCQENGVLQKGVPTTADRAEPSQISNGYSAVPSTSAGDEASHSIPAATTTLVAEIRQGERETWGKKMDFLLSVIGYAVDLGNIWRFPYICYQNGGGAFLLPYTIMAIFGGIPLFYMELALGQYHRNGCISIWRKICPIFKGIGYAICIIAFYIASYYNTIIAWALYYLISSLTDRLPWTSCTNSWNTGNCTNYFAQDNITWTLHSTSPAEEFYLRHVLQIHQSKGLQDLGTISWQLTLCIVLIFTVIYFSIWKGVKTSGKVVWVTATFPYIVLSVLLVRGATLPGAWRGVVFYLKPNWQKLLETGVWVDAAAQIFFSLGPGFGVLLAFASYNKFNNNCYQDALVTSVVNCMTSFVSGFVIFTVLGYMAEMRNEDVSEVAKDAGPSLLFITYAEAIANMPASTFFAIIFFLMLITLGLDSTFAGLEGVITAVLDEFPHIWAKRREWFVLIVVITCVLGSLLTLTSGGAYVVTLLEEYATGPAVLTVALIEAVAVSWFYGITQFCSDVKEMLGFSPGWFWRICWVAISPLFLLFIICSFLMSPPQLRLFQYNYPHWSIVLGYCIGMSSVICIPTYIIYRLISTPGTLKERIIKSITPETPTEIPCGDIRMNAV
Bile acid receptor (Homo sapiens), sequence (Q96RI1 whole entry, looked up, the tested form may be a part): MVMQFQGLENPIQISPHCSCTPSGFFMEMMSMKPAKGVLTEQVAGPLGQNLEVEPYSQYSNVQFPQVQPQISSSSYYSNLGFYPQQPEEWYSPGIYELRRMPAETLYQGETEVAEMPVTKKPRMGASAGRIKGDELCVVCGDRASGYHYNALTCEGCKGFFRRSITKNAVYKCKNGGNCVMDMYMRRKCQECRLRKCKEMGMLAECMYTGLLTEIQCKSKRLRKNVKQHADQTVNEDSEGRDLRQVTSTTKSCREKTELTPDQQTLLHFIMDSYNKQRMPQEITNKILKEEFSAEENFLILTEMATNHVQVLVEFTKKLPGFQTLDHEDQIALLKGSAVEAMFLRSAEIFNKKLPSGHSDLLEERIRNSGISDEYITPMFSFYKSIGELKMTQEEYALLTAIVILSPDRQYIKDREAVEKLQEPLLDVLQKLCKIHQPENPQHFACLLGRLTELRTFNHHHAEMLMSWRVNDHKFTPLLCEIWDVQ
human Dopamine Transporter (DAT), SLC6A3 (gene 6531), sequence (Q01959 whole entry, looked up): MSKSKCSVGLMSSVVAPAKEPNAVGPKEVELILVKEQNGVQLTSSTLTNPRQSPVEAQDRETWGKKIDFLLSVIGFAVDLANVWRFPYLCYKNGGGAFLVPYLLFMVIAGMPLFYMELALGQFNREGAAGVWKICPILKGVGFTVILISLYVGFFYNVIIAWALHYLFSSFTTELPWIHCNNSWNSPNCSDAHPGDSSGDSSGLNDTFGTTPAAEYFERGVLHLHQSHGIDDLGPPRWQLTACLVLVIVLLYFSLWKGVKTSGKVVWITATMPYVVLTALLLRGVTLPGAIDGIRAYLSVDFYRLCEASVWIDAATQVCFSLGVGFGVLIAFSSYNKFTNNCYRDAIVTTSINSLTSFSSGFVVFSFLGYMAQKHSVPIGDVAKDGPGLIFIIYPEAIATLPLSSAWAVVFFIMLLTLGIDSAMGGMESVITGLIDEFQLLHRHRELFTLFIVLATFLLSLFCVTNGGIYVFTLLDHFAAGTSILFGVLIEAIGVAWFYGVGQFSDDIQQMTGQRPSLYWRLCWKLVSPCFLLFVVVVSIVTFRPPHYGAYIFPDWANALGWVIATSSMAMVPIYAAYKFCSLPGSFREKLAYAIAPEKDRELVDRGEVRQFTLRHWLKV

CCOC1Oc2ccc(OS(C)(=O)=O)cc2C1(C)C (stereo unspecified)
active: [2] 55.4 µM | [3] 53.4 µM
inactive: [1] | [4] | [5] | [6] | [7]

CC(C)OC(=O)Nc1cccc(Cl)c1
inactive: [2] | [3] | [11] | [4] | [6] | [7] | [12] | [13]
active: [8] 16.3 µM | [9] 6.63 µM | [10] 48.4 µM

O=S(=O)(O)C(F)(F)C(F)(F)C(F)(F)C(F)(F)C(F)(F)C(F)(F)C(F)(F)C(F)(F)F
inactive: [9] | [4] | [5] | [6] | [7]

COP(=S)(OC)Oc1ccc(SC)c(C)c1
inactive: [2] | [3] | [4] | [5] | [6] | [7] | [12] | [15] | [16]
active: [8] 7.96 µM | [14] 41.5 µM | [13] 21.5 µM

O=[N+]([O-])/N=C1\NCCN1Cc1ccc(Cl)nc1
not listed: [8] | [9] | [18] | [19]
inactive: all other assays above

CC(C)N(C(=O)COc1nnc(C(F)(F)F)s1)c1ccc(F)cc1
active: [8] 13.6 µM | [18] 8.58 µM
not listed: [1] | [9] | [17] | [19]
inactive: all other assays above

Oc1ccc(Cl)cc1Cc1ccccc1
active: [8] 3.69 µM [middle of 8 runs] | [19] 13.8 µM | [9] 3.98 µM [middle of 6 runs] | [14] 77.7 µM | [17] 78 µM
inactive: [18] | [19] | [1] | [4] | [5] | [6] | [7] | [12] | [15] | [16]

CCCN(CCOc1c(Cl)cc(Cl)cc1Cl)C(=O)n1ccnc1
inactive: [5] | [6] | [7] | [13]
active: [8] 6.06 µM | [18] 3.82 µM | [19] 7.49 µM | [9] 5.14 µM | [10] 11.7 µM | [11] 12.4 µM | [4] 11.9 µM | [14] 0.374 µM | [12] 0.159 µM | [15] 0.0122 µM | [16] 0.355 µM

N#Cc1c(Cl)c(Cl)c(Cl)c(C#N)c1Cl
active: [18] 8.2 µM | [4] 0.0765 µM
inactive: [2] | [3] | [6] | [7] | [14] | [12] | [13] | [15] | [16]
